Measurements taken from publication PMC11006913.

Legend:
Test in all cases: PBM; 200 nM protein, PBS
Settings in all cases: dsDNA, one strand shown
[1] = target: HESX1 (Homo sapiens, UniProt Q9UBX0 95-180, R165K)
[2] = target: HOXB4 (Homo sapiens, UniProt P17483 148-234)
[3] = target: SHOX (Homo sapiens, UniProt O15266 103-189)
[4] = target: HESX1 (Homo sapiens, UniProt Q9UBX0 95-180)
[5] = target: HOXB4 (Homo sapiens, UniProt P17483 148-234, V174I)
[6] = target: ALX1 (Homo sapiens, UniProt Q15699 118-204, L144V)
[7] = target: ALX3 (Homo sapiens, UniProt O95076 139-225, N203Q)
[8] = target: SHOX (Homo sapiens, UniProt O15266 103-189, R173C)
[9] = target: ALX1 (Homo sapiens, UniProt Q15699 118-204, L144R)
[10] = target: ALX3 (Homo sapiens, UniProt O95076 139-225)
[11] = target: PROP1 (Homo sapiens, UniProt O75360 56-141)
[12] = target: HESX1 (Homo sapiens, UniProt Q9UBX0 95-180, R109Q)
[13] = target: PROP1 (Homo sapiens, UniProt O75360 56-141, R99H)
[14] = target: ALX3 (Homo sapiens, UniProt O95076 139-225, L168Q)
[15] = target: HESX1 (Homo sapiens, UniProt Q9UBX0 95-180, P111T)
[16] = target: ALX3 (Homo sapiens, UniProt O95076 139-225, L168V)
[17] = target: PROP1 (Homo sapiens, UniProt O75360 56-141, F88S)
[18] = target: HESX1 (Homo sapiens, UniProt Q9UBX0 95-180, F115L)
[19] = target: ALX1 (Homo sapiens, UniProt Q15699 118-204)
[20] = target: ALX3 (Homo sapiens, UniProt O95076 139-225, N203S)
ALX3 (Homo sapiens, UniProt O95076 139-225, N203S), sequence (O95076 139-225 N203S): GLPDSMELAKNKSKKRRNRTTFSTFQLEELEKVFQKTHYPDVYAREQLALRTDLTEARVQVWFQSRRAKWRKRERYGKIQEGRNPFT

PROP1 (Homo sapiens, UniProt O75360 56-141, R99H), sequence (O75360 56-141 R99H): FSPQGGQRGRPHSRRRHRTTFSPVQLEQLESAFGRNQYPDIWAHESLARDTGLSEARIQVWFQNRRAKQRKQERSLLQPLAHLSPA
PROP1 (Homo sapiens, UniProt O75360 56-141), sequence (O75360 56-141): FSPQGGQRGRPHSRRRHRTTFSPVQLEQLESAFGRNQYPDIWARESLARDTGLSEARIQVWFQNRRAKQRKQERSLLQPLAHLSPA
ALX3 (Homo sapiens, UniProt O95076 139-225, N203Q), sequence (O95076 139-225 N203Q): as the sequence (O95076 139-225 N203S) above, with S65Q counted along it
HESX1 (Homo sapiens, UniProt Q9UBX0 95-180), sequence (Q9UBX0 95-180): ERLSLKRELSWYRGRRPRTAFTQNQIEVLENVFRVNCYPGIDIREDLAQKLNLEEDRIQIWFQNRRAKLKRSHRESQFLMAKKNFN
SHOX (Homo sapiens, UniProt O15266 103-189, R173C), sequence (O15266 103-189 R173C): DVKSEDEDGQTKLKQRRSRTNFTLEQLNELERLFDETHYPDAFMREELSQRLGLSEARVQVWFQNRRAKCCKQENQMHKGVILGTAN
ALX3 (Homo sapiens, UniProt O95076 139-225, L168Q), sequence (O95076 139-225 L168Q): as the sequence (O95076 139-225 N203S) above, with L30Q, S65N counted along it
HOXB4 (Homo sapiens, UniProt P17483 148-234, V174I), sequence (P17483 148-234 V174I): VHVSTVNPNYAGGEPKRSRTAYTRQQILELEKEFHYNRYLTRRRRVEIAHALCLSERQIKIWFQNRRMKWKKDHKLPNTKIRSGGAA
SHOX (Homo sapiens, UniProt O15266 103-189), sequence (O15266 103-189): as the sequence (O15266 103-189 R173C) above, with C71R counted along it
HESX1 (Homo sapiens, UniProt Q9UBX0 95-180, R165K), sequence (Q9UBX0 95-180 R165K): as the sequence (Q9UBX0 95-180) above, with R71K counted along it
HESX1 (Homo sapiens, UniProt Q9UBX0 95-180, P111T), sequence (Q9UBX0 95-180 P111T): as the sequence (Q9UBX0 95-180) above, with P17T counted along it
ALX1 (Homo sapiens, UniProt Q15699 118-204, L144V), sequence (Q15699 118-204 L144V): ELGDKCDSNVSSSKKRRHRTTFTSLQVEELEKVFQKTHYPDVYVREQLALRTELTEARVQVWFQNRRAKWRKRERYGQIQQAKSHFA
ALX1 (Homo sapiens, UniProt Q15699 118-204, L144R), sequence (Q15699 118-204 L144R): as the sequence (Q15699 118-204 L144V) above, with V27R counted along it
PROP1 (Homo sapiens, UniProt O75360 56-141, F88S), sequence (O75360 56-141 F88S): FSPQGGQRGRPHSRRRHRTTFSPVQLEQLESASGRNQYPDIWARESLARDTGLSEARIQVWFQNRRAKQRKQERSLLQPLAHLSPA
HOXB4 (Homo sapiens, UniProt P17483 148-234), sequence (P17483 148-234): as the sequence (P17483 148-234 V174I) above, with I27V counted along it
HESX1 (Homo sapiens, UniProt Q9UBX0 95-180, F115L), sequence (Q9UBX0 95-180 F115L): as the sequence (Q9UBX0 95-180) above, with F21L counted along it
HESX1 (Homo sapiens, UniProt Q9UBX0 95-180, R109Q), sequence (Q9UBX0 95-180 R109Q): as the sequence (Q9UBX0 95-180) above, with R15Q counted along it
ALX1 (Homo sapiens, UniProt Q15699 118-204), sequence (Q15699 118-204): as the sequence (Q15699 118-204 L144V) above, with V27L counted along it
ALX3 (Homo sapiens, UniProt O95076 139-225), sequence (O95076 139-225): as the sequence (O95076 139-225 N203S) above, with S65N counted along it
ALX3 (Homo sapiens, UniProt O95076 139-225, L168V), sequence (O95076 139-225 L168V): as the sequence (O95076 139-225 N203S) above, with L30V, S65N counted along it

Sequence	binding signal [1]	binding signal [2]	binding signal [3]	binding signal [4]	binding signal [5]	binding signal [6]	binding signal [7]	binding signal [8]	binding signal [9]	binding signal [10]	binding signal [11]	binding signal [12]	binding signal [13]	binding signal [14]	binding signal [15]	binding signal [16]	binding signal [17]	binding signal [18]	binding signal [19]	binding signal [20]
GCAATTAA	12.6 upbm affinity estimate (log intensity, higher = more binding, comparable within an allelic series)	13.2 upbm affinity estimate (log intensity, higher = more binding, comparable within an allelic series)	12.1 upbm affinity estimate (log intensity, higher = more binding, comparable within an allelic series)	12.7 upbm affinity estimate (log intensity, higher = more binding, comparable within an allelic series)	13.9 upbm affinity estimate (log intensity, higher = more binding, comparable within an allelic series)	11.6 upbm affinity estimate (log intensity, higher = more binding, comparable within an allelic series)	8.37 upbm affinity estimate (log intensity, higher = more binding, comparable within an allelic series)	9.65 upbm affinity estimate (log intensity, higher = more binding, comparable within an allelic series)	11.3 upbm affinity estimate (log intensity, higher = more binding, comparable within an allelic series)	12.4 upbm affinity estimate (log intensity, higher = more binding, comparable within an allelic series)	11.5 upbm affinity estimate (log intensity, higher = more binding, comparable within an allelic series)	9.34 upbm affinity estimate (log intensity, higher = more binding, comparable within an allelic series)	11.6 upbm affinity estimate (log intensity, higher = more binding, comparable within an allelic series)	10.7 upbm affinity estimate (log intensity, higher = more binding, comparable within an allelic series)	11.2 upbm affinity estimate (log intensity, higher = more binding, comparable within an allelic series)	10.2 upbm affinity estimate (log intensity, higher = more binding, comparable within an allelic series)	7.72 upbm affinity estimate (log intensity, higher = more binding, comparable within an allelic series)	7.72 upbm affinity estimate (log intensity, higher = more binding, comparable within an allelic series)	12.2 upbm affinity estimate (log intensity, higher = more binding, comparable within an allelic series)	8.51 upbm affinity estimate (log intensity, higher = more binding, comparable within an allelic series)
ATAATTAC	12.6 upbm affinity estimate (log intensity, higher = more binding, comparable within an allelic series)	13.5 upbm affinity estimate (log intensity, higher = more binding, comparable within an allelic series)	12 upbm affinity estimate (log intensity, higher = more binding, comparable within an allelic series)	12.6 upbm affinity estimate (log intensity, higher = more binding, comparable within an allelic series)	14.2 upbm affinity estimate (log intensity, higher = more binding, comparable within an allelic series)	11.8 upbm affinity estimate (log intensity, higher = more binding, comparable within an allelic series)	8.56 upbm affinity estimate (log intensity, higher = more binding, comparable within an allelic series)	9.76 upbm affinity estimate (log intensity, higher = more binding, comparable within an allelic series)	11.5 upbm affinity estimate (log intensity, higher = more binding, comparable within an allelic series)	12.5 upbm affinity estimate (log intensity, higher = more binding, comparable within an allelic series)	11.6 upbm affinity estimate (log intensity, higher = more binding, comparable within an allelic series)	9.02 upbm affinity estimate (log intensity, higher = more binding, comparable within an allelic series)	11.4 upbm affinity estimate (log intensity, higher = more binding, comparable within an allelic series)	10.7 upbm affinity estimate (log intensity, higher = more binding, comparable within an allelic series)	11.1 upbm affinity estimate (log intensity, higher = more binding, comparable within an allelic series)	10.3 upbm affinity estimate (log intensity, higher = more binding, comparable within an allelic series)	7.95 upbm affinity estimate (log intensity, higher = more binding, comparable within an allelic series)	7.97 upbm affinity estimate (log intensity, higher = more binding, comparable within an allelic series)	12.5 upbm affinity estimate (log intensity, higher = more binding, comparable within an allelic series)	8.66 upbm affinity estimate (log intensity, higher = more binding, comparable within an allelic series)
CTTAATTA	13.6 upbm affinity estimate (log intensity, higher = more binding, comparable within an allelic series)	13.5 upbm affinity estimate (log intensity, higher = more binding, comparable within an allelic series)	13.2 upbm affinity estimate (log intensity, higher = more binding, comparable within an allelic series)	13.4 upbm affinity estimate (log intensity, higher = more binding, comparable within an allelic series)	14.2 upbm affinity estimate (log intensity, higher = more binding, comparable within an allelic series)	12.3 upbm affinity estimate (log intensity, higher = more binding, comparable within an allelic series)	8.7 upbm affinity estimate (log intensity, higher = more binding, comparable within an allelic series)	10.8 upbm affinity estimate (log intensity, higher = more binding, comparable within an allelic series)	11.9 upbm affinity estimate (log intensity, higher = more binding, comparable within an allelic series)	12.9 upbm affinity estimate (log intensity, higher = more binding, comparable within an allelic series)	12.1 upbm affinity estimate (log intensity, higher = more binding, comparable within an allelic series)	10.5 upbm affinity estimate (log intensity, higher = more binding, comparable within an allelic series)	12.1 upbm affinity estimate (log intensity, higher = more binding, comparable within an allelic series)	11.4 upbm affinity estimate (log intensity, higher = more binding, comparable within an allelic series)	12.3 upbm affinity estimate (log intensity, higher = more binding, comparable within an allelic series)	11.1 upbm affinity estimate (log intensity, higher = more binding, comparable within an allelic series)	8.21 upbm affinity estimate (log intensity, higher = more binding, comparable within an allelic series)	8.38 upbm affinity estimate (log intensity, higher = more binding, comparable within an allelic series)	12.9 upbm affinity estimate (log intensity, higher = more binding, comparable within an allelic series)	8.85 upbm affinity estimate (log intensity, higher = more binding, comparable within an allelic series)
GTAATTAA	13.2 upbm affinity estimate (log intensity, higher = more binding, comparable within an allelic series)	13.5 upbm affinity estimate (log intensity, higher = more binding, comparable within an allelic series)	12.8 upbm affinity estimate (log intensity, higher = more binding, comparable within an allelic series)	13.3 upbm affinity estimate (log intensity, higher = more binding, comparable within an allelic series)	14.3 upbm affinity estimate (log intensity, higher = more binding, comparable within an allelic series)	12.2 upbm affinity estimate (log intensity, higher = more binding, comparable within an allelic series)	8.59 upbm affinity estimate (log intensity, higher = more binding, comparable within an allelic series)	10.3 upbm affinity estimate (log intensity, higher = more binding, comparable within an allelic series)	11.8 upbm affinity estimate (log intensity, higher = more binding, comparable within an allelic series)	12.9 upbm affinity estimate (log intensity, higher = more binding, comparable within an allelic series)	11.9 upbm affinity estimate (log intensity, higher = more binding, comparable within an allelic series)	9.89 upbm affinity estimate (log intensity, higher = more binding, comparable within an allelic series)	11.8 upbm affinity estimate (log intensity, higher = more binding, comparable within an allelic series)	11.2 upbm affinity estimate (log intensity, higher = more binding, comparable within an allelic series)	11.8 upbm affinity estimate (log intensity, higher = more binding, comparable within an allelic series)	10.8 upbm affinity estimate (log intensity, higher = more binding, comparable within an allelic series)	7.99 upbm affinity estimate (log intensity, higher = more binding, comparable within an allelic series)	8.12 upbm affinity estimate (log intensity, higher = more binding, comparable within an allelic series)	12.9 upbm affinity estimate (log intensity, higher = more binding, comparable within an allelic series)	8.7 upbm affinity estimate (log intensity, higher = more binding, comparable within an allelic series)
